Results on 26 compounds are retold here after PubChem BioAssay AID1304 (The Scripps Research Institute Molecular Screening Center, 2008).

“And” between values parts separate entries of the source, which are not always exact repeats. Equal entries are not always repeated. About 800 (0.36%) of roughly 220,000 compounds were called active. No stated cut-off is given here; in the data, active means activation above about 33% (passing the limit was not always enough); inactive means the rest. What follows is part of a selection rich in actives, with near analogues and random picks from the rest.

The target in this assay is Neuropeptide Y receptor type 1 (Homo sapiens) (UniProt P25929). In words: activation enhancers of human NPY-Y1 – cell-based, primary screen (AID 1304).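 Further: cells stimulated with NPY at EC10 then isoproterenol at EC100; 0% = low agonist plus stimulus and 100% = saturating agonist plus stimulus.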 The conditions noted are these: NPY-Y1 expressing cells, potentiator/agonist activation; at 3.6 µM; hits give high values.
Chain of Neuropeptide Y receptor type 1 (Homo sapiens) (P25929 whole entry, looked up): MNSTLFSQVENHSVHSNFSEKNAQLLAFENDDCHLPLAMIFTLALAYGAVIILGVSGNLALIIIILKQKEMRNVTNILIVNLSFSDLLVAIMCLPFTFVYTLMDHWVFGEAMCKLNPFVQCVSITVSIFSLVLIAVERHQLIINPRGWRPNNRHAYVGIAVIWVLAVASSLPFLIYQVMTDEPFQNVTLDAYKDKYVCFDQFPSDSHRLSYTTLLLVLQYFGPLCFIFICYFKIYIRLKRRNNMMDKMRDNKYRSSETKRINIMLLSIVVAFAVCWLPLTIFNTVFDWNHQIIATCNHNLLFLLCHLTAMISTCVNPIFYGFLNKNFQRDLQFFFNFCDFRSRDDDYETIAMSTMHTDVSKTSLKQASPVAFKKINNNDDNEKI
With `CCCCC(=O)Nc1cc(C)c2c(=O)oc3ccccc3c2n1`, the activation is 4.38% (inactive). In the case of `CCOC(=O)C1CCN(C(=O)Nc2ccc(C)c(Cl)c2)CC1`, the activation is 2.62% (inactive). Turning to `S=c1[nH]nc(-c2cc(-c3ccsc3)n[nH]2)n1-c1ccccc1`, the activation was -8.71% (inactive). The result for `OCC1(CCc2ccccc2)CCN(Cc2ccc3nsnc3c2)CC1` reads -0.79% (inactive); that for `O=C(c1cccc(S(=O)(=O)Nc2ccccc2Cl)c1)N1CCN(C(=O)c2ccco2)CC1`, 0.65% (inactive); that for `CC(=O)Nc1ccc(OC(=O)COc2ccc(Br)cc2)cc1`, -18.4% (inactive).

On to `O=C(Nc1ccccc1)Nc1ccc(C(F)(F)F)cn1`, for which the activation was 5.1% (inactive). As for `COc1ccccc1N(C)S(=O)(=O)c1ccc(Cl)c(C(=O)N2CCC(C(N)=O)CC2)c1`, the figure is 29.7% (inactive); as for `O=C(c1cc(COc2c(F)cccc2F)on1)N1CCSCC1`, 3.08% (inactive). For the compound `CC1=NNC(=O)C1CCC(=O)N/N=C\c1cccc(Cl)c1` (stereo unspecified), the activation is 4.52% (inactive). Regarding `O=C(/C=C/c1ccc(OCc2c(F)cccc2Cl)cc1)N1CCOCC1`, the activation is -15.1% (inactive). Consider `CCCCCCCCCCCCN1C(=O)CSC1c1cccnc1` (stereo unspecified), for which the activation was 5.01% (inactive).

`CCOC(=O)CN(C(=O)COc1nc(-c2ccccc2)cc(C)c1C#N)c1ccc(F)cc1`: the activation is -29.2% (inactive). `COc1ccccc1OCCNC(=O)c1cc([N+](=O)[O-])cc([N+](=O)[O-])c1`: the activation is 1.67% (inactive).

`CS(=O)(=O)n1nc(-c2ccco2)nc1N`: the activation is -9.25% (inactive). The result for `O=c1oc(-c2ccco2)nc2sc3c(c12)CCCCC3` reads 9.25% (inactive); that for `COc1ccccc1OCCNCC(O)COc1cccc2[nH]c3ccccc3c12` (stereo unspecified), 107% (active) and 106% (active); that for `CC(=O)Nc1ccc(NC(=O)C(C)n2c3ccccc3c3nc(=O)cc(C)n32)cc1` (stereo unspecified), -7.92% (inactive). Turning to `CC(=O)c1ccc(NC(=O)C2CC(=O)Nc3nc4ccccc4n32)cc1` (stereo unspecified), the activation is 46.6% (active).

With `CN(C)NC(=O)C(NC(=O)c1ccc(N)cc1)C12CC3CC(CC(C3)C1)C2` (stereo unspecified), the activation is 5.39% (inactive). Turning to `CCOC(=O)c1cnc2ccc(F)cc2c1Nc1ccc2c(c1)OCCO2`, the activation is -7.89% (inactive). For the compound `COc1ccc(C2c3[nH]c4ccccc4c3CCN2CCCn2cccn2)cc1C` (stereo unspecified), the activation is -23.6% (inactive). As for `CCn1c2ccccc2c2cc(NC(=O)CNC)ccc21`, the figure is -3.25% (inactive). `Cc1cc(/C=C2/SC(=O)N(CC(=O)N3CCCC3)C2=O)ccc1N1CCOCC1`: the activation is 15.8% (inactive). As for `CSc1ccccc1C(=O)NCc1ccccc1`, the figure is 1.48% (inactive). Take `CC(CCc1ccccc1)NCC(O)c1cccc([N+](=O)[O-])c1` (stereo unspecified): the activation was 107% (active).
